Assay results reported in the supplement of paper PMC6555819.

How the values were obtained:
Assay in all cases: PBM binding z-score (relative to random genomic background probes); higher = stronger binding; sequences stand for … in GC…GCGATTGACAGCGTAGAATGAAGG
[1] = test system: PPARg:RXRa DBDmut IVT, anti-RXR (DBD mutation: RXRa K156A/R161A, NR concentration 270 nM, RXRa partner concentration 90 nM)
Method in brief: (§1)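 Probes were double-stranded and carried 34-nt variable regions with direct-repeat seeds, single-nucleotide variants, half-site ablations and random human genomic background sequences, printed on custom Agilent 4×180K protein-binding microarrays. Arrays were incubated 1 h with ligand-free nuclear receptor dimers in PBS pH 7.4, 2% milk, 0.02% Triton X-100, 1 mM DTT, 0.2 mg/mL BSA and 0.4 mg/ml salmon testes DNA. Antibodies against each partner (one per run) detected binding, and scanned fluorescence was regression-normalized. Binding z-scores use the random background probes as reference.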

[2] = test system: PPARg:RXRa IVT, anti-PPARg (NR concentration 270 nM, RXRa partner concentration 90 nM)
Method in brief: as §1

[3] = test system: PPARg DBDmut:RXRa IVT, anti-PPARg (DBD mutation: PPARg1 K132A/R137A, NR concentration 270 nM, RXRa partner concentration 90 nM)
Method in brief: as §1

[4] = test system: PPARg DBDmut IVT, anti-PPARg (DBD mutation: PPARg1 K132A/R137A, NR concentration 270 nM)
Method in brief: as §1

[5] = test system: PPARg homodimer (NR concentration 180 nM)
Method in brief: as §1

[6] = test system: PXR:RXRa (NR concentration 270 nM, RXRa partner concentration 90 nM)
Method in brief: as §1

[7] = test system: PXR homodimer (NR concentration 270 nM)
Method in brief: as §1

[8] = test system: RARa:RXR (NR concentration 270 nM, RXRa partner concentration 90 nM)
Method in brief: as §1

[9] = test system: RARa homodimer (NR concentration 270 nM)
Method in brief: as §1

[10] = test system: RARb:RXRa (NR concentration 270 nM, RXRa partner concentration 90 nM)
Method in brief: as §1

[11] = test system: RARb homodimer (NR concentration 270 nM)
Method in brief: as §1

[12] = test system: RARg:RXRa (NR concentration 270 nM, RXRa partner concentration 90 nM)
Method in brief: as §1

[13] = test system: RARg homodimer (NR concentration 270 nM)
Method in brief: as §1

[14] = test system: RXRa DBDmut IVT, anti-RXR (DBD mutation: RXRa K156A/R161A, NR concentration 90 nM)
Method in brief: as §1

[15] = test system: RXRa homodimer (NR concentration 180 nM)
Method in brief: as §1

[16] = test system: THRa:RXRa (NR concentration 90 nM, RXRa partner concentration 90 nM)
Method in brief: as §1

[17] = test system: THRa homodimer (NR concentration 90 nM)
Method in brief: as §1

[18] = test system: VDR homodimer (NR concentration 270 nM)
Method in brief: as §1

Sequence	PBM binding z-score [1]	PBM binding z-score [2]	PBM binding z-score [3]	PBM binding z-score [4]	PBM binding z-score [5]	PBM binding z-score [6]	PBM binding z-score [7]	PBM binding z-score [8]	PBM binding z-score [9]	PBM binding z-score [10]	PBM binding z-score [11]	PBM binding z-score [12]	PBM binding z-score [13]	PBM binding z-score [14]	PBM binding z-score [15]	PBM binding z-score [16]	PBM binding z-score [17]	PBM binding z-score [18]
TTACCAAGGTGAAAGGTCGTTCATGCACGCCTTG	2.97	5.04	0.222	0.115	1.16	3.93	0.838	5.63	0.139	3.06	2.8	4.33	2.27	0.778	5.93	3.24	0.876	1.96
TCATATAGGTAATATAGGTGAAAGTCGGCATCTA	5.06	5.68	1.83	1.71	1.03	0.599	-0.0145	1.09	0.799	0.469	0.281	0.454	0.522	1.2	0.79	0.364	-0.347	0.0956
CCTACTGGGCCAAAGTCATTGATCAGTCAAAGCA	4.29	3.6	-0.537	-0.517	-0.302	-0.584	-0.623	-0.335	-1.15	0.121	-0.0618	-0.124	-0.109	-0.332	-0.525	-0.226	-0.645	-0.635
ATATGTAGGTTACAACCGGGTCATTCAGGCTATG	7.11	7.41	3.31	2.35	2.21	3.88	1.71	3.96	0.487	2.36	2.97	3.92	2.19	0.912	3.49	3.73	2.16	3.06
AATACAGGGTCATCGTAGGCCAGGGTACGCACAG	2.56	4.25	1.78	1.18	4.25	4.84	0.528	5.17	1.22	4.32	3.72	5.54	5.21	3.32	6.38	4.57	1.69	3.9
ATCTCTAGGTAAGACCCAGTTCAGTGAAGAACGC	2.24	1.79	0.676	0.699	0.695	0.9	1.45	0.59	0.821	0.371	0.62	0.282	0.0331	0.175	0.283	0.738	0.878	1.3
AATACAGAGTCATCGTAGGCCAGAGTACGCACAG	0.0374	0.268	0.399	0.579	-0.714	-0.113	-0.387	-0.0799	0.026	0.17	0.0687	0.22	0.465	-0.473	0.406	1.69	-0.921	0.0153
CCAGACAGGTGAAATGTAACTCAGTCTGGTACGC	1.56	0.99	-0.289	-0.0118	0.686	0.0204	-0.634	0.296	0.296	0.614	-0.215	0.487	0.478	0.261	0.624	0.0453	-0.307	-0.0884
GCTTACGGGTCAAAGGTTGTAGCATGAATAGAAT	5.13	5.38	0.728	1	3.02	5.04	0.237	7.21	0.364	3.99	2.84	5.74	4.09	2.43	8.07	3.2	0.00313	0.93
CGTCAAAGTTCAAGGTAACGTACCAGAAAGCAGC	0.681	2.41	0.882	0.599	4.5	4.28	3.52	3.57	2.48	5.12	3.97	5.35	6.14	4.5	4.54	3.12	1.39	3.21
CCTCGGAGGACAGAACGTCAGAGCTGTCCGCTTT	-0.575	-0.846	-2.12	-1.43	-1.05	-1.12	-0.765	-1.04	-0.587	0.103	-0.587	-0.462	-0.0228	-0.411	-1.12	-0.532	-0.473	-0.816
CCTAGTTTGTCAAGGTCACACACGCTATAGGTAC	1.6	2.96	1.92	1.48	4.48	4.71	5.83	4.57	2.66	4.18	4.5	4.51	4.58	2.88	4.73	4.32	4.77	4.93
TCATATAGGTAAAGGTGAAAGCCGAACGATATGA	3.94	4.09	1.05	1.68	1.25	0.502	-0.307	1.44	-0.251	1.83	1.16	1.44	1.18	0.508	1.93	1.47	-0.707	-0.196
TCCTATAGGTAAAGGTGAAAGTCGAACGATATGA	2.74	3.09	0.482	0.679	0.768	1.12	-0.316	1.49	0.203	1.96	1.42	1.47	1.3	0.809	1.98	1.26	-0.248	0.13
CGTCCAAGGTCAATGCTAGGTAAGTGAAAGCATT	2.99	3.27	0.401	-0.137	1.55	3.28	0.34	3.5	0.168	4.88	3.93	5.7	6.12	3.33	4.48	3.84	2	2.06
CGGACTAGGTCATCCAGGACAGTGAATACATTGA	7.5	7.58	1.52	0.792	1.9	1.59	0.944	1.89	0.179	3.49	2.76	3.66	4.36	1.7	2.43	3.48	1.79	1.59
TGAATGAGGTTATAAGATCAGTGAACGTTGCAAA	1.21	1.6	1.17	0.745	0.394	0.814	0.0458	1.62	0.171	1.25	0.307	1.49	0.953	0.773	1.95	1.69	0.0121	0.482
ATCGAAAGGTCCAGGTGAGTATAGAGAAAGGGAA	0.212	0.948	0.53	0.059	0.583	0.112	0.251	0.303	0.409	1.24	0.976	0.8	0.946	0.31	0.494	0.94	0.905	0.121
ATCTCTAGGTAAAGATAGTTCAGTAAATGCAAAT	1.89	1.77	1.18	0.812	0.801	1.14	0.936	0.952	1.67	0.706	1.08	0.439	0.876	0.336	0.446	0.803	0.595	0.651
CAAACTAGGTCATAGAGGTCAAAGTCCGTGCGTA	8.2	8.54	1.02	1.45	5.21	6.75	12.4	6.77	2.28	5.12	5.51	6.95	7.46	3.57	7.64	4.64	2.63	7.04
AGAACGAGGGCACGCTAAGTTGATAGCAGAGTAG	4.41	3.93	1.79	0.754	0.364	1.11	0.0616	1.3	-0.579	2.51	1.19	2.2	2.4	1.74	1.49	1.97	0.0343	1.42
CGTCCAAGGTAAGCAGGTCAGTGAAAGCGACGTG	1.7	1.91	-0.624	-0.894	0.421	0.192	-0.446	0.529	-0.36	1.89	2.25	1.08	1.44	-0.436	0.485	1.7	0.269	-0.407
CCTACTGGGCCATTCAGACGTCATTGATCATATG	4.26	3.42	0.223	0.732	-0.0853	-0.71	-0.506	-0.696	-0.0635	-0.11	-0.514	-0.25	0.169	-0.119	-0.341	-0.533	-0.741	-0.378
TCTTGTAGAGCAAAGGTTAAGAAAGCCGAAGCCT	2.94	4.15	0.281	-0.0845	0.283	1.49	-0.688	2.16	-0.59	1.62	1.17	1.43	0.586	-0.181	2.6	1.06	-1.14	-0.734
